Each structure is given as a SMILES string. Results filed as inconclusive are left out. The source made the active and inactive calls. Calls follow the shape of the dose curve; as a rule, active = well fitted inhibition curve with a large enough effect; inconclusive = small, poorly fitted or top-dose-only effect; inactive = flat fitted curve, though single readings scatter.

Holding throughout (experiment): qHTS profiling for inhibitors of Plasmodium falciparum proliferation (AID 504749); also: nearly all actives have a fitted effect of over 60% in size
Holding throughout (details): P. falciparum in erythrocytes, SYBR Green DNA, 72 h; series mostly up to 28.7 µM
In general terms: In qHTS, concentration-response curves come from the screen itself.

One experiment has as its system DIV14. The method in brief: (§1)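 Each compound contacts P. falciparum-infected red blood cells for 72 h at 37 C; lysis buffer (Tris, EDTA, saponin, Triton X, SYBR Green I) is added and fluorescence measured next morning; values normalized to controls.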
Another experiment relates to DIV17. In short, it runs like this: as §1
In another experiment the test system is DIV30. In short, it runs like this: as §1
The next experiment deals with Dd2. In short, it runs like this:
as §1

The test system of the next experiment is ECU. The method in brief: as §1
For another experiment, the system named is FAB9. The method in brief:
as §1

The subject of another experiment is GB4. In short, it runs like this:
as §1

Another experiment relates to HB3. The method in brief:
as §1

In another experiment the test system is ICS. The method in brief: as §1
A further experiment has as its system JCK. The method in brief: as §1
Potency is read from the fitted curve at half-maximal effect.

As for `Cc1cccn2c(=O)c(-c3nnn[nH]3)cnc12`, the Potency entry with DIV14, with DIV17, in the experiment on DIV30, with Dd2, with ECU and in the experiment with FAB9 was “inactive” each time. The Potency result in the experiment with GB4, with HB3, in the experiment with ICS and in the experiment with JCK was “inactive” each time.
For the compound `CCCCCC=CCC=CCCCCCCCC(=O)OCC`, the Potency result in the experiment on DIV14, in the experiment with DIV17, with DIV30, in the experiment on Dd2, in the experiment with ECU and with FAB9 was “inactive” throughout. Besides, the Potency entry with GB4, in the experiment with HB3, with ICS and in the experiment on JCK was “inactive” in each case.
For the compound `CN=C(NC#N)NCCSCc1csc(N=C(N)N)n1`, the Potency result in the experiment on DIV14, with DIV17, in the experiment with DIV30, in the experiment on Dd2, in the experiment with ECU and with FAB9 was “inactive” throughout. The Potency entry in the experiment with GB4, in the experiment with HB3, in the experiment on ICS and in the experiment with JCK was “inactive” in each case.
As for `COc1cccc2c1C(=O)c1c(O)c3c(c(O)c1C2=O)C[C@@](O)(C(C)=O)C[C@@H]3O[C@H]1C[C@H](N)[C@H](O)[C@H](C)O1`, the Potency with DIV14 was 1.9 µM (active); in the experiment on DIV17 it was 1.35 µM (active); in the experiment on DIV30 it was 6.75 µM (active); with Dd2 it was 2.24 µM (active); with ECU, 8.91 µM (active); in the experiment with FAB9, 3.98 µM (active). Further, the Potency was 1.9 µM (active) with GB4, 4.47 µM (active) in the experiment with HB3, 1.41 µM (active) with ICS and 11.2 µM (active) in the experiment with JCK.
Regarding `CC(C)(C)CC(C)(C)c1ccc(OCCOCC[N+](C)(C)Cc2ccccc2)cc1`, the Potency with DIV14 was 3.38 µM (active); in the experiment with DIV17 it was 4.78 µM (active); with DIV30, 4.26 µM (active); in the experiment with Dd2, 4.47 µM (active); in the experiment with ECU, 5.01 µM (active); in the experiment on FAB9, 5.01 µM (active). Further, the Potency is 3.38 µM (active) in the experiment with GB4, 6.31 µM (active) in the experiment with HB3, 1.26 µM (active) in the experiment on ICS and 6.31 µM (active) in the experiment on JCK.
With `CCOc1ccc(NC(=O)CC(C)O)cc1` (stereo not given), the Potency entry in the experiment with DIV14, in the experiment on DIV17, with DIV30, with Dd2, in the experiment with ECU and in the experiment on FAB9 was “inactive” each time. The Potency result in the experiment with GB4, in the experiment with HB3, in the experiment on ICS and in the experiment on JCK was “inactive” throughout.
For the compound `CCC(=O)c1c(O)cc(O)cc1O`, the Potency result with DIV14, with DIV17, in the experiment with DIV30, in the experiment with Dd2, in the experiment with ECU and with FAB9 was “inactive” each time. In addition, the Potency entry in the experiment on GB4, with HB3, in the experiment with ICS and in the experiment with JCK was “inactive” throughout.
Turning to `Cc1c(C(N)=O)cc([N+](=O)[O-])cc1[N+](=O)[O-]`, the Potency entry with DIV14, in the experiment on DIV17, in the experiment with DIV30, in the experiment with Dd2, in the experiment on ECU and in the experiment on FAB9 was “inactive” each time. The Potency result in the experiment on GB4, in the experiment with HB3, with ICS and with JCK was “inactive” each time.
As to `CC(=O)Nc1c(I)cc(I)c(C(=O)O)c1I`, the Potency entry with DIV14, in the experiment on DIV17, in the experiment with DIV30, in the experiment on Dd2, in the experiment on ECU and in the experiment on FAB9 was “inactive” in each case. The Potency result with GB4, in the experiment with HB3, in the experiment on ICS and in the experiment with JCK was “inactive” throughout.
Take `C[C@H]1[C@H](NC(=O)/C(=N/OC(C)(C)C(=O)O)c2csc(N)n2)C(=O)N1S(=O)(=O)O` (stereo in doubt): the Potency entry with DIV14, in the experiment with DIV17, in the experiment with DIV30, in the experiment with Dd2, in the experiment on ECU and with FAB9 was “inactive” in each case. Besides, the Potency result with GB4, with HB3, with ICS and in the experiment with JCK was “inactive” throughout.
Regarding `Nc1ccc(/C=C/c2ccc(N)cc2S(=O)(=O)O)c(S(=O)(=O)O)c1`, the Potency result with DIV14, with DIV17, with DIV30, with Dd2, in the experiment on ECU and with FAB9 was “inactive” in each case. Besides, the Potency entry with GB4, with HB3, in the experiment with ICS and in the experiment with JCK was “inactive” each time.
`CCN1CCCC1=O`: the Potency result in the experiment with DIV14, with DIV17, in the experiment with DIV30, in the experiment on Dd2, with ECU and with FAB9 was “inactive” each time. The Potency entry in the experiment with GB4, in the experiment on HB3, in the experiment on ICS and in the experiment with JCK was “inactive” each time.
With `CC(=O)N(O)CCCCCNC(=O)CCC(=O)N(O)CCCCCNC(=O)CCC(=O)N(O)CCCCCN`, the Potency result in the experiment with DIV14, in the experiment on DIV17, in the experiment on DIV30, in the experiment with Dd2, in the experiment on ECU and with FAB9 was “inactive” in each case. The Potency entry in the experiment with GB4, with HB3 and in the experiment on ICS was “inactive” throughout. In the experiment with JCK, the Potency was 10 µM (active).
With `Cc1cc(=O)n(-c2ccccc2)n1C`, the Potency entry in the experiment with DIV14, in the experiment on DIV17, with DIV30, with Dd2, with ECU and in the experiment with FAB9 was “inactive” throughout. The Potency result in the experiment on GB4, in the experiment on HB3, in the experiment with ICS and with JCK was “inactive” each time.
For `O=C(COc1ccc(Cl)cc1)N1CCN(Cc2ccc3c(c2)OCO3)CC1`, the Potency entry with DIV14, with DIV17, in the experiment with DIV30, in the experiment on Dd2, with ECU and with FAB9 was “inactive” each time. Besides, the Potency entry in the experiment on GB4, with HB3, with ICS and in the experiment with JCK was “inactive” in each case.
`C#C[C@]1(OC(C)=O)CC[C@H]2[C@@H]3CCC4=C[C@@H](OC(C)=O)CC[C@@H]4[C@H]3CC[C@@]21C`: the Potency result with DIV14, in the experiment with DIV17, in the experiment with DIV30, in the experiment with Dd2, in the experiment with ECU and with FAB9 was “inactive” in each case. Also, the Potency result with GB4, in the experiment with HB3, with ICS and in the experiment with JCK was “inactive” throughout.
In the case of `CCCCCCC[N+](CC)(CC)CCCCc1ccc(Cl)cc1`, the Potency in the experiment on DIV14 is 0.809 µM (active); with DIV17, 0.809 µM (active); in the experiment on DIV30 it was 2.28 µM (active); with Dd2, 2 µM (active); with ECU it was 1.58 µM (active); in the experiment on FAB9, 3.55 µM (active). The Potency is 0.721 µM (active) in the experiment on GB4, 2.51 µM (active) in the experiment on HB3, 0.708 µM (active) with ICS and 3.16 µM (active) in the experiment on JCK.
For `Cc1c(N(C)CS(=O)(=O)O)c(=O)n(-c2ccccc2)n1C`, the Potency result in the experiment on DIV14, in the experiment on DIV17, in the experiment with DIV30, in the experiment with Dd2, with ECU and in the experiment with FAB9 was “inactive” throughout. The Potency entry in the experiment on GB4, in the experiment on HB3, in the experiment with ICS and in the experiment on JCK was “inactive” each time.
For `COc1cc2c(cc1OC)C(C(C(=O)N(CCc1ccc(OC)c(OC)c1OC)CCc1ccc(OC)c(OC)c1OC)c1ccccc1)=NCC2` (stereo not given), the Potency with DIV14 is 1.35 µM (active); in the experiment on DIV17, 1.35 µM (active); with DIV30 it was 1.35 µM (active); in the experiment with Dd2 it was 3.98 µM (active); in the experiment with ECU it was 2.24 µM (active); in the experiment with FAB9, 11.2 µM (active). Also, the Potency in the experiment on GB4 is 7.57 µM (active); in the experiment on HB3, 5.01 µM (active); in the experiment with ICS, 0.199 µM (active); with JCK it was 10 µM (active).
For `CCCn1c(=O)[nH]c(=O)c2[nH]cnc21`, the Potency result in the experiment with DIV14, in the experiment on DIV17, in the experiment with DIV30, in the experiment on Dd2, in the experiment with ECU and in the experiment with FAB9 was “inactive” each time. Also, the Potency entry in the experiment with GB4, in the experiment with HB3, in the experiment on ICS and in the experiment with JCK was “inactive” in each case.

Values taken from PubChem BioAssay (NCATS).
